Measurements as given in the supplement of paper PMC10670038.
Where a name gives a salt, the structure may show the parent alone. ± gives the standard deviation of the averaged measurements. Whole data set: some 2,000 compounds, median “relative cell viability vs DMSO, compound alone” near 1.1, cut for the lowest 2% near 0.29. The entries come from a sample that favours the lowest values as a whole.

Each compound was assayed on TE10 (assay: relative cell viability vs DMSO, compound alone (fraction); TE10 is an esophageal squamous carcinoma line; higher = less cytotoxic). Conditions: 2 µM; 48 h.
Description: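 TE10 ESCC cells (1,000/well, 384-well plates) were treated with Selleck bioactive library compounds at 2 uM alone for 48 h. Viability was read by CellTiter-Glo and expressed relative to DMSO wells. Two technical replicates (A, B).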

Compound | relative cell viability
C[C@H](N[C@@H](CCc1ccccc1)C(=O)O)C(=O)N1CCC[C@H]1C(=O)O [Enalaprilat Dihydrate] | 1.12 ± 0.029
COC(=O)[C@H](Cc1ccccc1)NC(=O)[C@@H](N)CC(=O)O [Aspartame] | 1.06 ± 0.036
COc1ccc(C[C@H](NC(=O)[C@H](C)NC(=O)CN2CCOCC2)C(=O)N[C@@H](Cc2ccccc2)C(=O)[C@@]2(C)CO2)cc1 | 0.0804 ± 0.0014
CC(C)C[C@H](NC(=O)[C@H](CCc1ccccc1)NC(=O)CN1CCOCC1)C(=O)N[C@@H](Cc1ccccc1)C(=O)N[C@@H](CC(C)C)C(=O)[C@@]1(C)CO1 [Carfilzomib (PR-171)] | 0.0894 ± 0.0027
O=C(Cc1ccc(-c2ccc(OCCN3CCOCC3)cc2)cn1)NCc1ccccc1 | 0.816 ± 0.05
COC[C@H](NC(=O)c1cnc(C)s1)C(=O)N[C@@H](COC)C(=O)N[C@@H](Cc1ccccc1)C(=O)[C@@]1(C)CO1 [Oprozomib (ONX 0912)] | 0.0586 ± 0.0043
CC(C)c1nc(CN(C)C(=O)N[C@@H](CCN2CCOCC2)C(=O)N[C@H](CC[C@H](Cc2ccccc2)NC(=O)OCc2cncs2)Cc2ccccc2)cs1 [Cobicistat (GS-9350)] | 1.11 ± 0.05
CC(=O)NC(Cc1ccc(O)cc1)C(=O)NC(CCCN=C(N)N)C(=O)NC(Cc1ccccc1)C(N)=O (stereo unspecified) | 0.828 ± 0.052
CC(C)CC(CC(=O)NO)C(=O)N[C@@H](Cc1ccc2ccccc2c1)C(=O)N[C@@H](C)C(=O)NCCN (stereo partly specified) | 1.04 ± 0.077
O=C(NCC1(c2nc(-c3ccccc3)cs2)CCOCC1)c1cccc(-c2noc(C(F)(F)F)n2)c1 | 0.8055 ± 0.0031
C/C(=N\NC(=O)c1cccc(S(=O)(=O)N2CCOCC2)c1)c1cc(Cl)ccc1O | 0.87899 ± 0.00067
CC1(COc2ccc3c(c2)ncn3-c2ccc3cccc(N4CCC(N)CC4)c3n2)COC1 | 1.1 ± 0.033
O=C(NCc1ccc(Oc2ccccc2)cc1)c1nc(-c2cc(Br)c(O)c(Br)c2)no1 | 1.17 ± 0.012
CNC(=C[N+](=O)[O-])NCCSCc1csc(CN(C)C)n1 [Nizatidine] | 1.08 ± 0.056
CC(=O)N[C@H]1[C@H]([C@H](O)[C@H](O)CO)OC(C(=O)O)=C[C@@H]1NC(=N)N [Zanamivir] | 1.13 ± 0.049
CO/N=C(\C(=O)N[C@@H]1C(=O)N2C(C(=O)OCOC(=O)C(C)(C)C)=C(/C=C\c3scnc3C)CS[C@H]12)c1csc(N)n1 [Cefditoren Pivoxil] | 0.991 ± 0.099
C[C@]12C=CC(=O)C=C1CC[C@H]1[C@@H]3C[C@@H](O)[C@](O)(C(=O)CO)[C@@]3(C)C[C@H](O)[C@@]12F [Triamcinolone] | 0.9665 ± 0.0039
OC[C@@H](O)[C@@H](O)[C@@H](O)CO [Ribitol] | 1.126 ± 0.0056
CC1=CC(=O)c2ccccc2C1=O [Menadione] | 0.981 ± 0.01
CC(=O)Nc1ccccc1 [Acetanilide] | 0.976 ± 0.25
CC(C)(C)C(=O)Nc1ccc2c(c1)C(=O)C(=O)c1ccccc1-2 | 0.0653 ± 0.0041
O=C(Nc1cccc(C(F)(F)F)c1)Nc1cc(S(=O)(=O)NC2CC2)ccc1-c1ccsc1 | 0.982 ± 0.031
Cn1c2ccccc2c2c3c(c4c5ccccc5n(CCC#N)c4c21)CNC3=O | 1 ± 0.081
CN1CCc2nc(C(=O)N[C@@H]3C[C@@H](C(=O)N(C)C)CC[C@@H]3NC(=O)C(=O)Nc3ccc(Cl)cn3)sc2C1 [Edoxaban] | 1.09 ± 0.014

Compound | relative cell viability
NC(=O)C1CCCc2c1[nH]c1ccc(Cl)cc21 (stereo unspecified) [EX 527 (Selisistat)] | 0.983 ± 0.2
CCOC(=O)c1ccc(NC(=O)O[C@H]2[C@H](OC(=O)Nc3ccc4c(c3)OCO4)[C@@H](OC(=O)Nc3ccc4c(c3)OCO4)[C@@H](OC)O[C@@H]2CO)cc1 | 1.16 ± 0.047
Cn1cc(-c2ccc3ncc(Cc4ccc5ncccc5c4)n3n2)cn1 | 1.13 ± 0.055
COc1ccc(C[C@H](N)C(=O)N[C@H]2[C@@H](O)[C@H](n3cnc4c(N(C)C)ncnc43)O[C@@H]2CO)cc1 [Puromycin 2HCl] | 0.133 ± 0.042
CNc1ncnc2c1ncn2[C@@H]1O[C@H](CO)[C@@H](O)[C@H]1O [N6-methyladenosine (m6A)] | 0.9679 ± 0.0062
COc1nc(N)nc2c1ncn2[C@@H]1O[C@H](CO)[C@@H](O)[C@@H]1O [Nelarabine] | 1.11 ± 0.05
CN(C)Cc1cccc(N=C(c2ccccc2)c2c(O)[nH]c3cc(C(=O)N(C)C)ccc23)c1 | 0.903 ± 0.035
COc1cc2c(NC3CCN(CC4CCCCC4)CC3)nc(N3CCCN(C(C)C)CC3)nc2cc1OCCCN1CCCCC1 | 1 ± 0.13
O=C(O)CCCC[C@@H]1SC[C@@H]2NC(=O)N[C@@H]21 [Biotin (Vitamin B7)] | 0.999 ± 0.036
CN[C@@H]1[C@H](O)[C@H](NC)[C@H]2O[C@@]3(O)C(=O)C[C@@H](C)O[C@H]3O[C@@H]2[C@H]1O [Spectinomycin HCl] | 1.03 ± 0.12
CN(C)c1cc(NC(=O)CNC(C)(C)C)c(O)c2c1CC1CC3C(N(C)C)C(=O)C(C(N)=O)=C(O)C3(O)C(=O)C1=C2O (stereo unspecified) [Tigecycline] | 1.111 ± 0.0089
O=C(C=Cc1ccccc1)NC(NC(=S)Nc1ccc(Cl)cc1)C(Cl)(Cl)Cl (stereo unspecified) | 1.07 ± 0.03
Cn1cc(/C=C/C(=O)c2cccc(F)c2)cc1/C=C/C(=O)NO | 1.11 ± 0.077
O=C(/C=C/c1cccc(S(=O)(=O)Nc2ccccc2)c1)NO [Belinostat (PXD101)] | 0.216 ± 0.0062
CC(=O)Oc1cc2c(s1)CCN(C(C(=O)C1CC1)c1ccccc1F)C2 (stereo unspecified) [Prasugrel] | 1.139 ± 0.0097
COc1cc(Nc2ncc(F)c(Nc3ccc4c(n3)NC(=O)C(C)(C)O4)n2)cc(OC)c1OC [R406 (free base)] | 0.844 ± 0.051
COc1cc(Nc2ncc(F)c(Nc3ccc4c(n3)NC(=O)C(C)(C)O4)n2)cc(OC)c1OC | 0.96 ± 0.015
Cc1c(C(=O)Nc2ccc(N3CCC(N4CCOCC4)CC3)c(C#N)c2)cnn1-c1ccc(Cl)cc1 | 1.08 ± 0.024
Cc1c(C(=O)Nc2ccc(Oc3ccnc4[nH]cc(-c5ccccc5)c34)c(F)c2)c(=O)n(-c2ccc(F)cc2)n1C | 1 ± 0.027
Nc1nc(N)c(N=O)c(OCC2CCCCC2)n1 | 1.03 ± 0.023
O=C(Cc1ccccc1)Nc1nnc(CCSCCc2nnc(NC(=O)Cc3ccccc3)s2)s1 | 0.866 ± 0.049
CCCc1nn(C)c2c(=O)[nH]c(-c3cc(S(=O)(=O)N4CCN(C)CC4)ccc3OCC)nc12 [Sildenafil Citrate] | 1.2 ± 0.029
Cc1ccc(S(=O)(=O)C=CC#N)cc1 | 0.063 ± 0.0047
CC(C)(C)c1ccc(S(=O)(=O)/C=C/C#N)cc1 | 0.0635 ± 0.0029

Compound | relative cell viability
CNc1nc(-c2ccc3c(N)n[nH]c3c2)cc(N2C[C@@H](C(=O)NC3CCCCC3)CC[C@H]2C)n1 | 1.05 ± 0.037
COc1c(N2C[C@@H]3CCCN[C@@H]3C2)c(F)cc2c(=O)c(C(=O)O)cn(C3CC3)c12 [Moxifloxacin HCl] | 1.18 ± 0.016
C[C@]12CC[C@@H]3c4ccc(O)cc4CC[C@H]3[C@@H]1CC[C@@H]2OC(=O)CCC1CCCC1 [Estradiol Cypionate] | 1.13 ± 0.085
Cn1cc(-c2[nH]c3cc(NC(=O)[C@H](N)C4CCCCC4)cc4c3c2C=NNC4=O)cn1 | 1.05 ± 0.075
CCOc1cc([C@@H](CS(C)(=O)=O)N2C(=O)c3cccc(NC(C)=O)c3C2=O)ccc1OC | 0.887 ± 0.18
CC(C)c1nc(CN(C)C(=O)N[C@H](C(=O)N[C@@H](Cc2ccccc2)C[C@H](O)[C@H](Cc2ccccc2)NC(=O)OCc2cncs2)C(C)C)cs1 [Ritonavir] | 1.13 ± 0.062
CC(NC(=O)C(Cc1ccccc1)NC(=O)OCc1ccccc1)C(=O)CF (stereo unspecified) | 1.14 ± 0.064
CCCC[C@@H](C=O)NC(=O)[C@H](CC(C)C)NC(=O)OCc1ccccc1 [Calpeptin] | 1 ± 0.021
CC(C)C[C@@H](C=O)NC(=O)[C@H](CC(C)C)NC(=O)[C@H](CC(C)C)NC(=O)OCc1ccccc1 | 0.0786 ± 0.0013
CCCCC(=O)O[C@]1(C(=O)CO)[C@@H](C)C[C@H]2[C@@H]3CCC4=CC(=O)C=C[C@]4(C)[C@@]3(F)[C@@H](O)C[C@@]21C [Betamethasone valerate (Betnovate)] | 0.865 ± 0.078
COc1cc(Nc2nc3ccccc3nc2NS(=O)(=O)c2ccc(NC(=O)c3ccc(C)c(OC)c3)cc2)cc(OC)c1 | 1.15 ± 0.067
O=C(c1cn(Cc2cncn2Cc2ccc(Br)cc2)cc1-c1cccc2ccccc12)N1CCOCC1 | 0.958 ± 0.015
CCc1cc(/C(C)=N/OCc2ccc(C3CCCCC3)c(C(F)(F)F)c2)ccc1CN1CC(C(=O)O)C1 [BAF312 (Siponimod)] | 1.1 ± 0.07
O=C(O)c1cc(/N=N/c2ccc(O)c(C(=O)O)c2)ccc1O [Olsalazine Sodium] | 1.12 ± 0.12
CC(C)CCNC(=O)[C@H](CC(C)C)NC(=O)[C@H]1O[C@@H]1C(=O)O [Loxistatin Acid (E-64C)] | 1.1 ± 0.019
CCCCC(C=O)NC(=O)C(CC(C)C)NC(=O)C(CC(C)C)NC(C)=O (stereo unspecified) | 0.266 ± 0.011
CC(=O)N[C@@H](CC(C)C)C(=O)N[C@@H](CC(C)C)C(=O)N[C@H](C=O)CCCNC(=N)N [Leupeptin Hemisulfate] | 1.09 ± 0.015
Cc1ccc(C(=O)Nc2cccc(C(F)(F)F)c2)cc1Nc1nc(-c2cccnc2)nc2c1cnn2C | 1.13 ± 0.043
Cc1cnc(NC(=O)C2=C(O)c3ccccc3S(=O)(=O)N2C)s1 [Meloxicam] | 1.11 ± 0.045
CC(=O)O[C@]1(C(C)=O)CC[C@H]2[C@@H]3C[C@H](C)C4=CC(=O)C=C[C@]4(C)[C@@]3(F)[C@@H](O)C[C@@]21C [Fluorometholone Acetate] | 0.914 ± 0.099
CCCCC(=O)O[C@H]1CC[C@H]2[C@@H]3CCc4cc(O)ccc4[C@H]3CC[C@]12C [Estradiol valerate] | 1.07 ± 0.1
Cc1ccc(NC(=O)c2ccc(CN3CCN(C)CC3)cc2)cc1Nc1nc(-c2cccnc2)cs1 [Masitinib (AB1010)] | 1.084 ± 0.0069
CC(C)(C)c1cc(NC(=O)Nc2ccc(-c3cn4c(n3)sc3cc(OCCN5CCOCC5)ccc34)cc2)no1 [Quizartinib (AC220)] | 0.594 ± 0.04
